For orientation: inhibition means the change of the read-out against control, counted positive when it falls.

Out of some 220,000 compounds screened, about 8,200 (3.7%) were called active. The list comes from a sample in which actives are over-represented; it also holds similar structures and randomly drawn compounds. A number with no mark means an inactive call.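 Rule for the calls: active = compounds that reduced the stress-induced luciferase reporter signal by more than about 70% of percent inhibition (limit read from the data); inactive = the rest.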

The test can be described thus: inhibitors of CHOP promoter induction, primary screen, cell-based, unfolded protein response, luciferase reporter (AID 2732).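 Note: 0% = tunicamycin plus vehicle and 100% = wells without tunicamycin.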 The conditions noted are these: CHO-K1 CHOP-promoter luciferase, tunicamycin-induced, 15-18 h; at 10 µM; stronger effect = higher value. On the technique in general: A reporter such as luciferase makes a cellular process visible.
As for `COc1ccc2cc1Oc1ccc(cc1)C[C@H]1c3cc(c(OC)cc3CCN1C)Oc1c(O)c(OC)cc3c1[C@H](C2)N(C)CC3`, the inhibition was -41.5%.
Next, `O=C(/C=C/c1ccc(F)cc1)Nc1cccc(S(=O)(=O)Nc2cccc(C(F)(F)F)c2)c1`: 103% (active).
In the case of `CCN(C(=O)COC(=O)c1ccc(COc2ccc3c(C)cc(=O)oc3c2)cc1)C1CCS(=O)(=O)C1` (stereo not drawn) it was -17.9%; in that of `CNc1ncnc2c1ncn2[C@@H]1O[C@H](CO)[C@H](O)C1O` (stereo partly drawn), 10.8%.
In the case of `O=C(NNC(=O)c1cnccc1C(F)(F)F)c1ccc(Cl)cc1` it was -0.67%; in that of `Cc1cccc(C(=O)NNC(=O)c2cccc([N+](=O)[O-])c2)c1`, 3.14%; in that of `Cn1c(SCC(=O)Nc2ccc(Cl)cc2)nc(O)cc1=O`, -3.96%.
As to `COc1cc(C(F)(F)F)c(C(=O)N(C)c2ccc(Cl)cc2)cn1`, the inhibition was 13.6%.
Turning to `O=c1[nH]c2ccccc2n2c(-c3ccccc3)nnc12`, the inhibition is 10.4%.
In the case of `CCN1CCN(Cc2nc3c(c(=O)n(C)c(=O)n3C)n2CC(=O)c2ccccc2)CC1` it was 6.1%; in that of `Cc1cccc(-c2noc(-c3ccc(F)cc3)n2)c1`, 12%; in that of `Cc1ccc(C(=O)c2c(NC(=O)c3ccncc3)sc3c2CCCC3)cc1`, 73.2% (active).
Next, `O=c1c2ccccc2c(-c2ccc(Br)cc2)nn1Cc1ccccc1`: 36.9%; `Cn1nc(C(C)(C)C)c(NC(=O)c2sccc2Cl)c1C(C)(C)C`: 3.22%; `O=C(Nc1ccc(Br)cn1)C1CCN(S(=O)(=O)c2cccs2)CC1`: 42.9%.
In the case of `CCOC(=O)c1ccc(N2C(=O)CC(N3CCC(C(=O)OCC)CC3)C2=O)cc1` (stereo not drawn) it was 1.79%; in that of `CCc1ccc(-c2nn(-c3ccccc3)cc2CSC(=N)N)cc1`, 103% (active); in that of `CCCN(CCC)S(=O)(=O)c1ccc(C(=O)N2CC3CCC(CC3)C2)cc1`, 5.98%.
As to `CCc1cc(CNC(=O)CC2C(=O)NCCN2Cc2ccccc2C(F)(F)F)on1` (stereo not drawn), the inhibition is 20.4%.
Turning to `Cc1ccc(-c2csc(-c3cc(C)on3)n2)cc1`, the inhibition is -14.2%.
In the case of `CCOC(=O)C1CCN(C(=O)Nc2cccc(OC)c2)CC1` it was 6.27%.
Next, `COc1ccc(-c2nn(C)c(=O)c3ccccc23)cc1CNC(=O)C1CCCCC1`: 4.54%; `Cc1cccc(C)c1OCC(O)CN1CCCCC1` (stereo not drawn): 10.2%; `C/C(Cc1ccccc1)=N\NC(=O)CNC(=O)c1ccccc1Cl`: -14.9%.
Next, `Cc1cccc(N(CC(=O)N=Nc2c(O)[nH]c3ccccc23)S(C)(=O)=O)c1C`: 27%.
Consider `CC(=O)Oc1ccccc1C(=O)Nc1ncc([N+](=O)[O-])s1`, for which the inhibition is 72.1% (active).
Regarding `COc1ccc(C(=O)O/N=C(\N)Cc2ccc(Cl)cc2Cl)cc1OC`, the inhibition was 60.4%.
In the case of `O=S(=O)(c1ccc(Br)cc1)c1nc(-c2ccccc2)oc1NCc1cccnc1` it was 72.4% (active); in that of `COC(=O)[C@H](CC(C)C)NC(=O)N1CCCCC1C` (stereo partly drawn), 16.1%; in that of `Nc1nc(NCC2CCCO2)nc(Nc2ccccc2F)c1[N+](=O)[O-]` (stereo not drawn), 12.4%.
Next, `Cc1nn2c(NCCN(C)C)c3c(nc2c1-c1ccccc1)CCC3`: -22%; `O=C(NCc1cccnc1)Nc1cccc(NC(=O)NCc2cccnc2)c1F`: 7.4%.
In the case of `Cc1ccc(S(=O)(=O)NCCSc2ccccc2)cc1[N+](=O)[O-]` it was 33.3%; in that of `CCCc1ccc(-c2csc(NC(=O)Cc3cccs3)n2)cc1`, 12.1%; in that of `Nc1nc(O)c(CC(=O)O)s1`, 9.65%.
In the case of `CC1=C/C(=N\OS(=O)(=O)c2ccccc2)C=CC1=O`, the inhibition is 108% (active).
In the case of `O=C(NCc1csc(-c2cccs2)n1)C1CC1` it was 21.8%; in that of `CC(NS(=O)(=O)c1ccccc1)c1n[nH]c(=S)n1-c1ccccc1` (stereo not drawn), 19.4%.
In the case of `CC(=O)Nc1nc(C)c(-c2csc(Nc3ccc(S(N)(=O)=O)cc3)n2)s1` it was 18.6%; in that of `COC(=O)c1ccccc1OCC(=O)N1CCN(c2ccc(Cl)cc2)CC1`, 22.2%; in that of `Cn1c(Cc2cccc3ccccc23)nnc1SCC(=O)N1CCN(c2cccc(Cl)c2)CC1`, 78.6% (active).
In the case of `COc1ccccc1NC(=O)CSc1nc2sc(C)c(C)c2c(=O)n1Cc1ccco1` it was -22.1%; in that of `Nc1nc(SCc2ccccc2Cl)n[nH]1`, 6.63%.
For `CC(C)n1c(CN2CCN(Cc3ccccc3)CC2)nc2ccccc21`, the inhibition is -0.64%.
Next, `C#CCO[C@@H]1C[C@H](n2cnc3c(=O)[nH]c(NC(=O)C(C)C)nc32)O[C@@H]1CO`: -12.9%; `Cc1ccccc1NC(=O)c1ccc(COc2ccc3c(C)cc(=O)oc3c2)cc1`: 73.8% (active); `Cc1ccc(NC(=O)CN(C)Cc2ccc(F)cc2)c([N+](=O)[O-])c1`: 71.6% (active).
Next, `O=c1c2ccccc2nc2n1C1(CCCCC1)Cc1ccccc1-2`: -15.6%; `Cc1cc(F)ccc1NC(=O)C(C)n1c2ccccc2c2nc(=O)cc(C)n21` (stereo not drawn): -2.79%; `O=S(=O)(c1ccccc1)c1nc(-c2ccccc2F)oc1NCc1cccnc1`: 4.16%.
Next, `COc1ccc(OC)c(NC(=O)N[C@H](Cc2ccccc2)C(=O)NN)c1`: 17.5%; `O=C(N/N=C/c1ccco1)c1csc2c1CCCC2`: -20.7%; `CCCCCCc1cc2cc(-c3nnc(-c4ccccc4)o3)c(=O)oc2cc1O`: 95.9% (active).
Consider `COc1cccc(NC(=O)NCc2ccc(F)cc2)c1`, for which the inhibition is 5.22%.
Take `O=C(CSc1nnc(-c2ccccn2)n1-c1ccccc1)Nc1ccc2c(c1)OCO2`: the inhibition was 14.5%.
Consider `COC(=O)c1c(C)oc(C)c1S(=O)(=O)NCc1ccc(Cl)cc1`, for which the inhibition was 30.1%.
Turning to `CCOc1ccc(C2c3[nH]c4ccccc4c3CCN2Cc2cccn2-c2ncccn2)cc1` (stereo not drawn), the inhibition is -20%.
Consider `CCn1nc(C)c(NC(=O)/C=C/c2ccc(OC)c(COc3ccc(Br)cc3)c2)c1C`, for which the inhibition was 86.6% (active).
Next, `CCCc1nc2ccccc2c(C(=O)OCc2nnc(-c3cc(OC)c(OC)c(OC)c3)o2)c1CC`: 58%; `CCOC(=O)c1c(C)oc(C)c(C(=O)OCC)c1=O`: 1.84%; `COc1cc([N+](=O)[O-])ccc1NC(=O)CN1CCCC1`: -4.65%.
Next, `CN(CC(=O)Nc1ccc(F)cc1)CC(=O)Nc1ccc(Cl)c(S(=O)(=O)N2CCOCC2)c1`: -2.81%; `Cc1cnc(NC(=O)Cn2cnc3c2c(=O)n(C)c(=O)n3C)s1`: -10.1%.
In the case of `CCOC(=O)c1cn[nH]c1NC(=S)Nc1ccccc1` it was -6.82%.
With `Cc1noc(C)c1S(=O)(=O)Nc1cc(C(F)(F)F)ccc1N1CCOCC1`, the inhibition was 13.3%.
As to `O=C(CCN1C(=O)/C(=C/c2cccs2)SC1=S)NNC(=O)c1cccc(O)c1`, the inhibition is 46.3%.
Next, `Cc1ccc(C(c2nnnn2CS(=O)(=O)c2ccc(C)cc2)N2CCC(C(N)=O)CC2)cc1` (stereo not drawn): 33.9%; `O=C(C(Cc1ccccc1)n1cccc1)N1CCN(C2CCCCC2)CC1` (stereo not drawn): 72.6% (active).
Next, `Cc1ccc(-c2nn(-c3ccccc3)cc2C(=O)Nc2cccc(S(=O)(=O)N3CCOCC3)c2)cc1`: 40%; `C=CCNC(=S)N1CCc2[nH]c3ccccc3c2C1`: 0.96%; `COc1cc2[nH]c(=S)n(Cc3ccc(F)cc3)c(=O)c2cc1OC`: 90.9% (active).
In the case of `COc1ccc(CN(Cc2ccc(OC)cc2)C(=O)c2cccs2)cc1` it was -9.17%.
For the compound `O=C(c1cccc2ccccc12)N1CCN(c2ccccc2F)CC1`, the inhibition is 91.4% (active).
Next, `COC(=O)c1ccc(COc2cc([N+](=O)[O-])cc3cccnc23)cc1`: 5.56%; `FC(F)(F)c1nc(-c2ccccc2)ncc1-c1nnnn1-c1ccccc1`: 49.3%.
In the case of `O=C(CNc1ccc(F)cc1F)NC(=O)NCc1ccco1` it was 10.8%; in that of `CC(C)(C)NC(=O)NC(=O)COC(=O)CCC1CCCCC1`, 80.2% (active).
Consider `CCOC(=O)c1sc(-c2cccc([N+](=O)[O-])c2)cc1N`, for which the inhibition was 75.2% (active).
With `CCCc1nc2oc3c(=O)[nH]cnc3c2c2c1COC(C)(C)C2`, the inhibition was -14.7%.
In the case of `O=C(Nc1nnc(SCc2c(Cl)cccc2Cl)s1)C1CCCO1` (stereo not drawn) it was 18.8%; in that of `CCOc1ccc(N2C(=O)CC(N(O)c3ccccc3)C2=O)cc1` (stereo not drawn), -34%; in that of `O=C(c1ccc(CSc2ccccc2)cc1)N1CCCCCC1`, 23.8%.
For `CCOC(=O)c1c(NC(=O)CSc2nnc(CNc3ccc(C)cc3C)o2)sc(C)c1C`, the inhibition was 80.7% (active).
In the case of `Cc1ccc(O)c(CNc2nc3ccccc3n2C)c1` it was 11.9%; in that of `O=C(NC1C2CC3CC(C2)CC1C3)c1ccc(N2CCNCC2)c([N+](=O)[O-])c1` (stereo not drawn), -22.1%; in that of `O=C(COc1ccc(/C=N/NC(=O)c2ccc(O)cc2)cc1)Nc1ccc([N+](=O)[O-])cc1`, 0.44%.
Next, `O=C1NNC(c2ccccc2)=N/C1=C\c1ccc(Cl)cc1`: 24.3%; `CN(CC(O)COc1ccc(S(=O)(=O)N2CCOCC2)cc1Cl)C1CCCCC1` (stereo not drawn): 9.37%; `Cc1ccc(SCc2c(C(=O)N/N=C/C3CC=CCC3)nnn2-c2nonc2N)cc1` (stereo not drawn): 36.4%.
Turning to `Nc1ccc(Oc2ccc(Cl)cc2)cc1`, the inhibition is 33.6%.
In the case of `CCOC(=O)C1=C(C)N=c2s/c(=C\C(=O)OC)c(=O)n2C1c1ccc(OC)cc1` (stereo not drawn) it was 89.2% (active).
Next, `CCOc1ccc2c(c1)C(c1ccc(C)cc1)=NNC(c1ccc(C)cc1)=N2`: 37.2%; `Cc1ccc(-c2csc(NNC(=O)c3ccccc3)n2)cc1`: 21.4%.

The values are drawn from PubChem BioAssay AID2732 (Emory University Molecular Libraries Screening Center, 2010).
